The whole screen tested about 330,000 compounds, of which about 4,400 (1.3%) were called active. Shown is part of a subset that was picked to be rich in actives. Values without a mark were called inactive.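 Rule for the calls: active = growth inhibition of the mutant yeast at or above 50%; inactive = the rest.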
assay: growth inhibitors of tim23-1 mutant yeast, primary screen, luminescence, uHTS (AID 463212);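 note: temperature-sensitive mutant grown at 25 °C; plate controls were DMSO-treated mutant yeast for no effect and medium wells lacking yeast for full effect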; details: S. cerevisiae tim23-1 growth, BacTiter-Glo luminescence, 24 h; at 20 µM; hits give high values

Going from COc1ccc(C(C(=O)NCC2CCCO2)N(C(=O)Cn2nnc3ccccc32)c2ccc(NC(C)=O)cc2)cc1OC (configuration not stated) to Cc1cccc(C)c1NC(=O)CSc1nnc(-c2ccccc2)n1Cc1ccc2c(c1)OCO2, the inhibition falls from 15.6% to 3.97%.

First: CCOc1ccc(CC(=O)NCCS(=O)(=O)N2CCN(c3ccccc3)CC2)cc1
Second: C(=N/N1CCN(c2ccccc2)CC1)/c1cccs1
The inhibition of the first is lower: -7.53% for the first, 15.3% for the second.

Going from O=C(N/N=C/c1cccc2cccnc12)[C@H]1C[C@@H]1c1ccccc1 to c1ccc(-c2csc(N3CCc4ccccc4C3)n2)cc1, the inhibition falls from 18.6% to 14.4%.

First: CCOc1ccc(C(C)C)cc1S(=O)(=O)n1nc(C)cc1C
Second: COc1ccc(OC)c(S(=O)(=O)n2c([N+](=O)[O-])cnc2C)c1
The inhibition of the first is higher: 36.9% for the first, 12.9% for the second.

Compared with COc1cc(OC)c(NS(=O)(=O)c2cn(C)cn2)cc1Cl, COc1cc2c(cc1OC)C(/C=C/c1ccco1)=NCC2 is higher in inhibition: -16.4% for the first, -9.38% for the second.

First: CC(C)(C)n1nnnc1C(c1ccccc1F)N1CCN(C(=O)c2ccco2)CC1 (configuration not stated)
Second: CNS(=O)(=O)c1cnccc1N1CCN(c2cccc(C)c2)CC1
The inhibition of the first is higher: 19.8% for the first, 0.287% for the second.

Compared with CC(=O)O[C@H]1CC[C@@]2(C)[C@@H](CC[C@@H]3[C@@H]2CC[C@]2(C)[C@@H](C(C)(C)O)C[C@@H]32)C1, CCc1cc(=O)oc2c(C)c(OCC(=O)N3CC[C@@]4(O)CCCC[C@H]4C3)ccc12 is lower in inhibition: 28.2% for the first, 2.55% for the second.

Compared with Cc1cc(C)cc(C(=O)OCC(=O)NCCNC(=O)COC(=O)c2cc(C)cc(C)c2)c1, O=C(COC(=O)c1ccc(Cl)nc1)NCc1ccc2c(c1)OCO2 is higher in inhibition: 2.3% for the first, 6.05% for the second.

First: CCOc1cccc(=O)c2c(C)n(CC3CCCO3)c(C)c12 (configuration not stated)
Second: CCOC(=O)C1=C(CSc2nccn2C)NC(=O)NC1c1ccc(OC)cc1 (configuration not stated)
The inhibition of the first is lower: -1.14% for the first, 7.63% for the second.

First: CN1CN(C)c2ccc([N+](=O)[O-])c3cccc1c23
Second: Cc1cc(C(=O)COc2ccccc2[N+](=O)[O-])c(C)n1-c1cccc(S(=O)(=O)N2CCOCC2)c1
The inhibition of the first is higher: 9.47% for the first, 7.4% for the second.

Going from O=C(CC1CCCCC1)NCc1ccccc1 to N/C(=N\OC(=O)CCC1CCCCC1)c1ccccn1, the inhibition rises from 14.8% to 30.2%.

First: COc1cccc(CN2CCN(Cc3ccc4cccc(F)c4n3)CC2CCO)c1 (configuration not stated)
Second: COc1cccc(CNC(C)C(=O)Nc2ccc(S(=O)(=O)N3CCCC3)cc2)c1 (configuration not stated)
The inhibition of the first is lower: 6.61% for the first, 19.6% for the second.

Going from NC(=O)c1ccsc1NC(=O)c1ccco1 to O=C(Nc1nnc(CCOCCOCCc2nnc(NC(=O)c3ccco3)s2)s1)c1ccco1, the inhibition falls from 6.25% to -4.68%.

First: N#Cc1ccc(N2Cc3ccccc3/C2=N/C(=O)Nc2ccc(Cl)cc2)cc1
Second: O=C1CN(c2nc(-c3ccccc3)c3cc(Br)ccc3n2)c2ccccc2N1
The inhibition of the first is higher: 28.7% for the first, 4.72% for the second.

Going from Cc1ccc(Cl)c(OCC(=O)N2CCc3ccccc3C2)c1 to Cc1ccccc1N1CC(C(=O)Nc2ccc3c(c2)OCO3)CC1=O (configuration not stated), the inhibition falls from 35.1% to 2.96%.

Going from CCC(CC)NC(=O)/C=C/c1cccc([N+](=O)[O-])c1 to CN(C)NC(=O)c1csnc1-c1c(Cl)cccc1Cl, the inhibition falls from 17.4% to -15.4%.

First: COc1ccc(-c2n[nH]c(C)c2-c2ccccc2OC)c(O)c1
Second: COc1ccc2sc(-c3ccccc3OC)c(-c3ccc(OCCN4CCCC4)cc3)c2c1
The inhibition of the first is higher: 38.9% for the first, -0.331% for the second.

Compared with O=C1COc2ccc(S(=O)(=O)NCCc3ccc(Cl)cc3)cc2N1, O=S(=O)(Nc1nccs1)c1ccc2c(c1)OCCO2 is higher in inhibition: 8.79% for the first, 12.7% for the second.

Compared with CC(=O)NC(=S)Nc1ccc(NC(=O)c2cccnc2)cc1, CCOC(=O)c1ccc(NC(=O)c2cccnc2)cc1 is lower in inhibition: 16.1% for the first, 13.2% for the second.

First: O=c1c2ccccc2nc2n1C(CSCc1cccc(C(F)(F)F)c1)CS2 (configuration not stated)
Second: CC1=C(C(N)=O)C(c2ccc3c(c2)OCO3)n2nc(-c3cccc(C)c3)nc2N1 (configuration not stated)
The inhibition of the first is lower: 14.7% for the first, 18.1% for the second.

Going from Cc1ccc(CNC(=O)Cn2cnc(S(=O)(=O)N3CCCCC3)c2)o1 to CC(C)c1ccc(S(=O)(=O)N2CCN(C(C)C(=O)NC3CCCC3)CC2)cc1 (configuration not stated), the inhibition rises from -6.13% to 13.4%.

Going from Cc1[nH]n(C)c(=O)c1N=Nc1ccc(S(C)(=O)=O)cc1 to CC1=NN(C(N)=S)C(=O)C1N=Nc1cc(Cl)ccc1Cl (configuration not stated), the inhibition rises from 11.7% to 36.9%.

Compared with Cc1c(Cl)cccc1NC(=O)CSc1ccc(-c2cccnc2)nn1, Cn1cccc1C(=O)OCC(=O)c1ccc(Br)s1 is higher in inhibition: 2.22% for the first, 15.9% for the second.

Going from COCCOC(=O)C1=C(C)N=c2s/c(=C\c3cccs3)c(=O)n2C1c1cccs1 (configuration not stated) to COc1ccc(-c2sc3ccccc3c2-c2ccc(OCCN3CCOCC3)cc2)cc1, the inhibition rises from -11.4% to 28%.

Compared with Cc1cc(=O)oc(C)c1C(=O)NC1CC(C)(C)NC(C)(C)C1, O=C(Nc1nnc(C2CC2)s1)C1=NN(C2CCS(=O)(=O)C2)C(=O)CC1 (configuration not stated) is lower in inhibition: 13.7% for the first, 9.54% for the second.

With COc1ccc(C(C[N+](=O)[O-])n2nc(C)cc2C)cc1 (configuration not stated) the inhibition was 84.7% (active).
With O=C1c2cccc3c([N+](=O)[O-])ccc(c23)C(=O)N1CC1CCCO1 (configuration not stated) the inhibition was 87% (active).
For N/C(=N\OC(=O)CC1CCCCC1)c1ccccc1, the inhibition was 56.4% (active).
For O=C(Nc1nc(-c2ccco2)c(-c2ccco2)s1)c1ccco1, the inhibition was 69.5% (active).
In the case of Cc1ccc2c(c1)c1ncnc(N3CCc4ccccc4C3)c1n2C, the inhibition is reported as 51% (active).
In the case of COc1ccccc1-c1n[nH]c2c1[C@H](C)CC[C@H]2C(C)C, the inhibition is reported as 53% (active).
In the case of Cc1ccc2nc(-c3ccc(NC(=O)c4cccnc4)cc3)oc2c1, the inhibition is reported as 52% (active).
For Cc1[nH]n(C(N)=S)c(=O)c1N=Nc1ccc(Cl)cc1Cl, the inhibition was 67% (active).
In the case of CCOC(=O)C1=C(C)N=c2s/c(=C\C(=O)OC)c(=O)n2C1c1ccc(OC)cc1 (configuration not stated), the inhibition is reported as 52.3% (active).
For COc1cccc(-c2sc3ccc(OC)cc3c2-c2ccc(OCCN3CCCCC3)cc2)c1, the inhibition was 58.8% (active).
With c1ccc(-c2nnc3n2NC(c2ccc4c(c2)OCO4)S3)cc1 (configuration not stated) the inhibition was 57.2% (active).
In the case of COc1ccc(S(=O)(=O)N2CCN(C(C)C(=O)Nc3ccc(C(C)C)cc3)CC2)cc1 (configuration not stated), the inhibition is reported as 50.6% (active).

Source: PubChem BioAssay AID463212 (Sanford-Burnham Center for Chemical Genomics, 2010)
